An excerpt weighted towards active compounds, which were near 4.5% of everything screened.
hgDAF12 agonist – H. glycines DAF-12 receptor agonists, primary screen, cell-based, luminescence, HEK293, GAL4 fusion, UAS-luciferase | hit rate 1.8% among 370,000 | activation, % at 6.8 µM | Nuclear hormone receptor DAF-12 (Heterodera glycines), GAL4 fusion | HEK293 GAL4-hgDAF12 UAS-luciferase reporter, agonist luminescence; normalized to butyrate control;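 active = activation above a cutoff set at the mean of all screened compounds plus 3 SD, cut at about 10% in these data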
hcDAF12 agonist – H. contortus DAF-12 nuclear receptor activators, primary screen, cell-based, luminescence, HEK293, lit1-tk-luc reporter; activation, % at 6.8 µM; HEK293 hcDAF-12 lit1-tk-luc reporter; 0% DMSO, 100% Δ7-dafachronic acid; AID 652067, 2013; hit rate 1.4% among 370,000;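 active = activation above the mean of all tested compounds plus 3 SD, cut at about 5.5% in these data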
ssDAF-12 act – S. stercoralis DAF-12 nuclear receptor activators, primary screen, cell-based, luminescence, HEK293, GRIP1 co-expression, lit1-tk-luc; HEK293 ssDAF-12/GRIP1 lit1-tk-luc reporter; % of 3 µM dafachronic acid response; hit rate 1% among 370,000; Nuclear hormone receptor DAF-12 (Strongyloides stercoralis); activation, % at 6.8 µM; AID 652126, 2013;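 active = activation above the mean over all tested compounds plus 3 SD, cut at about 0.9% in these data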
DAX1 inh-1 – DAX1 (NR0B1) inhibitors on StAR promoter, primary screen, cell-based, luminescence, SF-1 (NR5A1), full-length DAX-1. HEK293T StAR-luciferase reporter, SF-1/DAX-1 repression relief. inhibition, % at 6.8 µM. hit rate 1.1% among 370,000;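 active = inhibition above the mean over all tested compounds plus 3 SD, cut at about 3.6% in these data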;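 also: higher inhibition means more luminescence from relief of DAX-1 repression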
GAA850 FXN act – FXN promoter activators, primary screen, cell-based, luciferase luminescence, HEK293 lucGAA850 | HEK293 lucGAA850 FXN promoter luciferase reporter, 24 h; percent of 10 µM SAHA response | activation, % at 6 µM | hit rate 0.56% among 360,000;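 active = activation above the average of all compounds screened plus 3 SD, cutoff fixed separately per campaign, cut at about 7.5% in these data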
DAX1 inh-2 – DAX1 (NR0B1) inhibitors, primary screen, cell-based, HEK293, Gal4-DAX1, luciferase luminescence. HEK293 Gal4-DAX1 luciferase reporter. hit rate 0.99% among 340,000. Nuclear receptor subfamily 0 group B member 1 (Homo sapiens), P51843. inhibition, % at 6.75 µM;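 active = inhibition above the mean over all tested compounds plus 3 SD, cut at about 4.2% in these data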;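 also: inhibition shows as a rise in luminescence from relieved DAX1 repression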
Target sequence (P51843 207-470 limits assumed): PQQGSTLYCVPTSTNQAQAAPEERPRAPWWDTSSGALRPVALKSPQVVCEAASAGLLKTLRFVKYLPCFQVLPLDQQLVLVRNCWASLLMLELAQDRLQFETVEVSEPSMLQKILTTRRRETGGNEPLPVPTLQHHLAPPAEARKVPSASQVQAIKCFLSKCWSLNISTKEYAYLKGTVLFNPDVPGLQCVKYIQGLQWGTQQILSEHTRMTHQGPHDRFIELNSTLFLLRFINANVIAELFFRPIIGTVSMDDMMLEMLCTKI
Each line names hits and unclear results; the compound was inactive in the other large screens.

O=C(NC(=S)Nc1cccnc1Cl)c1ccc(F)cc1	DAX1 inh-2 5.4
CS(=O)(=O)c1ccc2nc(NC(=O)c3cc4ccccc4o3)sc2c1	none
O=c1[nH]c(-c2ccc(F)cc2)nc2c1sc(=S)n2-c1ccccc1	none
CCOC(=O)c1c(NC(=O)COC(=O)c2cc(OC)c(OC)cc2[N+](=O)[O-])sc(C)c1C	ssDAF-12 act 1.4
Cc1ccc(-c2nnc(N)s2)cc1	none
COc1cccc(-c2ccc3c(N)c(C(=O)NC4CC4)sc3n2)c1	hgDAF12 agonist 10.5, DAX1 inh-2 4.7
Cc1cc2nc(-c3ccc(SCc4ccc(C(=O)O)cc4)nc3)[nH]c2cc1C	hgDAF12 agonist 12.1
CCNc1sc(C(=O)c2cccs2)c(N)c1-c1nc2ccccc2s1	none
O=C(c1ccc(Cl)c(Cl)c1)N1CCC(Oc2cccnc2)CC1	none (no result: GAA850 FXN act, DAX1 inh-2)
CCN(CC)c1ccc(C=NCCc2ccc(S(N)(=O)=O)cc2)cc1	ssDAF-12 act 1.0
Cc1cc(N)ncc1[N+](=O)[O-]	DAX1 inh-2 4.2
O=[N+]([O-])c1ncccc1OCc1ccc(Br)cc1F	hgDAF12 agonist 10.6
O=C(Nc1ccccc1C(=O)NCCc1ccccc1)c1ccco1	hgDAF12 agonist 11
CCc1ccc(OCCOC(=O)Nc2ccccc2)cc1	none
CCN(CC)CCNC(=O)c1cc2c(=O)n(C)c3ccccc3c2s1	hcDAF12 agonist 6.3
O=S1(=O)c2c(cccc2N2CC[C@@H](O)C2)O[C@H]2CCN1C2	none (no result: GAA850 FXN act, DAX1 inh-2)
CN1CCN(c2ccc(S(=O)(=O)N3CCOCC3)cc2)CC1	none
Oc1ccc(/C=N/Nc2ncnc3c2ncn3Cc2ccccc2)cc1O	ssDAF-12 act 1.3
CCCCn1c(N)c(N(CC(C)C)C(=O)CCCn2c(=O)oc3ccccc32)c(=O)[nH]c1=O	DAX1 inh-2 4.3
Oc1ccc(-c2cn3c(n2)SCC3)cc1	none
COc1cc(NC(=O)C/C(C)=N/NC(=O)Cc2ccccc2)c(OC)cc1Cl	none
CCOC(=O)CC[C@@H]1CC[C@]2(CCCN(C(=O)c3ccccc3)C2)O1	none (no result: GAA850 FXN act, DAX1 inh-2)
CCCCn1c(N)c(N(C)C(=O)CCCn2c(=O)oc3ccccc32)c(=O)[nH]c1=O	none
Cc1ccc(CNC(=O)CSc2ccsc2[N+](=O)[O-])cc1	hgDAF12 agonist 10.8, hcDAF12 agonist 6.5
CCCN(CCC)CCCNC(=O)c1cc2c(=O)n(CC)c3ccccc3c2s1	DAX1 inh-2 7.3
COc1ccc(OC(=O)NCCc2ccccc2)cc1	hgDAF12 agonist 13
CC(=O)c1ccc(NC(=O)c2cc(Cl)sc2Cl)cc1	hgDAF12 agonist 12.4, ssDAF-12 act 1.4
N#Cc1cnn2cc(-c3ncc(C(F)(F)F)cc3Cl)cnc12	none
Nc1nc(Cl)nc2ncn(Cc3ccccc3)c12	hgDAF12 agonist 11.2
CN(C)CCCNc1nc2cc(-c3ccsc3)sc2c(=O)n1C	none (no result: DAX1 inh-2)
O=[N+]([O-])c1ccc(NN=Cc2ccc(O)cc2)nc1	hgDAF12 agonist 12.7, DAX1 inh-2 6.0
Cc1ccccc1-n1c(C)cc(/C=N/Nc2ccc([N+](=O)[O-])cn2)c1C	none
